# Results as given in PubChem BioAssay (NCI).
# About 83,000 compounds went through this panel and 20% of them were active in at least one assay; those are over-represented in the sample as a whole.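 Cell lines were cultured in 96-well plates, exposed to a single compound concentration, and assessed for percent growth 48 hours later.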 The source made the active and inactive calls.
# Test system: SK-OV-3 ovarian
# Experiment: NCI-60 one-dose screen, 48 h (100 = growth as untreated, 0 = no growth, -100 = all killed)
# Conditions: 10 µM unless noted
# Experimental: Growth inhibition of the SK-OV-3 human tumor cell line is measured as a screen for anti-cancer activity. Cells are grown in 96 well plates and exposed to the test compound for 48 hours. Compounds are tested at a single concentration, which is 10^-5 M for most compounds. The reported endpoint is percent growth (GI% or GIPRCNT), where numbers from 0 - 100% represent growth inhibition, and numbers from -100% - 0 represent cell death. For example, a value of 40 represents 60% growth inhibition. A value of 0 means no net growth occurred over the course of the experiment. A value of -40 indicates 40% of cells at the beginning of the experiment died by the end of the experiment. A value of -100 means all cells are dead at the end of the experiment.
# NCI-60 Human Tumor Cell Lines Screen was performed using the standard one-dose NCI protocol, which is described in more detail at https://dtp.cancer.gov/discovery_development/nci-60/default.htm.
# Compounds with GIPRCNT values below 10 were considered active. Activity score was based on GIPRCNT using the following formula: […]
# Score is 0 for GIPRCNT values of 100 or above, 50 for GIPRCNT values of 0, and 100 for GIPRCNT values of -100.
row,Compound,growth
1,COc1ccc(-c2cc(-c3ccc(N(C)C)cc3)nc(NC(=O)c3cccnc3)n2)cc1,103% (inactive)
2,C#C[C@]1(O)CC[C@H]2[C@@H]3CC=C4c5sc(-c6cccc(C)c6)nc5CC[C@]4(C)[C@H]3CC[C@@]21C,88.9% (inactive)
3,COC(=O)[C@@H](Cc1c[nH]c2ccccc12)NC[C@@H](O)CN1C(=O)/C(=C\c2cc(OC)c(OC)c(OC)c2)c2ccccc21,98.6% (inactive)
4,COc1cccc(NC(=O)c2sc3nc(C)c(C(=O)c4ccccc4)cc3c2N)c1,41% (inactive)
5,O=C(Nc1ccccc1)Nc1ccccc1CNc1nc(Nc2ccc(OCCN3CCCC3)cc2)ncc1Cl,86.1% (inactive)
6,C=CC(=O)NCc1cccc(Nc2ncc(Br)c(NCCCNC(=O)C3CCC3)n2)c1,-42% (active)
7,O=C(CN1C(=O)NC2NC(=O)NC21)N/N=C/c1cccc([N+](=O)[O-])c1 (stereo not given),108% (inactive)
8,Cc1ccc(C(=O)Nc2ccc(CN3CCN(C)CC3)c(C(F)(F)F)c2)cc1C#Cc1cnc(N)c2ccccc12,-1.39% (active)
9,CCCCCCCCCCCCCC[n+]1ccc2c(C)c3c(c(C)c2c1)c1cc(O)ccc1n3CC,-19% (active)
10,CCCCC/C=C/CCC(=O)N[C@H]1[C@H](Oc2c3cc4cc2Oc2ccc(cc2Cl)[C@@H](O[C@@H]2O[C@H](CO)[C@@H](O)[C@H](O)[C@H]2NC(C)=O)[C@@H]2NC(=O)[C@H](NC(=O)[C@@H]4NC(=O)[C@H]4NC(=O)[C@@H](Cc5ccc(c(Cl)c5)O3)NC(=O)[C@@H](N)c3ccc(O)c(c3)Oc3cc(O)cc4c3)c3ccc(O)c(c3)-c3c(O[C@H]4O[C@H](CO)[C@@H](O)[C@H](O)[C@@H]4O)cc(O)cc3[C@H](C(=O)O)NC2=O)O[C@H](CO)[C@H](O)[C@@H]1O,111% (inactive)
11,CCN1CCN(c2cc(C(=O)Nc3cccc(Nc4ccc5c(OC)cccc5n4)c3)cc(C(F)(F)F)c2)CC1,54% (inactive)
12,CNC(=O)c1cc(Oc2cccc3nc(NC(=O)Nc4ccc(F)cc4F)ccc23)ccn1,35.3% (inactive)
13,CN1CCN(c2ccc(Nc3ncc4[nH]c(=O)n(Cc5ccccc5N)c4n3)cc2)CC1,81.3% (inactive)
14,C#C[C@]1(O)CC[C@H]2[C@@H]3CC=C4c5sc(-c6ccccc6)nc5CC[C@]4(C)[C@H]3CC[C@@]21C,111% (inactive)
15,CCOC(=O)c1cc(C(=O)c2cc(OC)cc(OC)c2)n2ccccc12,35.8% (inactive)
16,COc1cc(/C=N/NC(=O)c2ccc3nc(-c4ccc(Cl)cc4)[nH]c3c2)cc(OC)c1OC,87.8% (inactive)
17,COc1ccc(/C(C)=C(\c2ccc(Cl)cc2)c2ccc(OCCCN(C)C)cc2)cc1,111% (inactive)
18,N#CC1=C(N)Oc2c(ccc3cccnc23)C1c1ccccc1 (stereo not given),58.3% (inactive)
19,COc1cc(/C=C/c2cc(/C=C/c3ccc(O)c(OC)c3)n(C(=O)Nc3ccc(C)cc3C)n2)ccc1O,-63.6% (active)
20,C=CC(=O)Nc1ccc2ncnc(Nc3cccc(NS(=O)(=O)CCC)c3Cl)c2c1,19.6% (inactive)

row,Compound,growth
1,CN(Cc1ccccc1)c1nc(Cl)c(C2CC(c3ccc(Cl)cc3)=NN2c2cc(Cl)cc(Cl)c2)s1 (stereo not given),92.9% (inactive)
2,CNC1=C([N+](=O)[O-])C(c2ccc(OC)cc2)C(C#N)=C(c2ccc[nH]2)O1 (stereo not given),102% (inactive)
3,COc1cc2ncnc(Nc3ccc(S(=O)(=O)Nc4cc(C)on4)cc3)c2cc1OCCCN1CCOCC1,95% (inactive)
4,CCCN1C2CCC1/C(=C\c1ccc(OC)cc1)C(=O)/C2=C/c1ccc(OC)cc1,79.4% (inactive)
5,O=C(Nc1ccc2[nH]ncc2c1)c1csc(Nc2ccccc2)n1,50.7% (inactive)
6,O=C(O)CCCN1C(=O)CSC1=S,109% (inactive)
7,Cc1ccc(S(=O)(=O)c2nc(-c3ccccc3)oc2S(C)=O)cc1 (stereo not given),83.6% (inactive)
8,Nc1ncc(-c2ccc3ncnc(N4CCc5cc(F)c(Cl)cc54)c3c2)cc1C=O,-3.8% (active)
9,COc1ccc(-c2csc(NC(=O)CSc3nc(C)cc(=O)[nH]3)n2)cc1,102% (inactive)
10,CCOC(=O)/C=C1\S/C(=N\Nc2cc(=O)[nH]c3ccc(OC)cc23)N(c2ccccc2)C1=O,104% (inactive)
11,CCOC(=O)c1c(NC(=S)Nc2ccc([N+](=O)[O-])cc2)sc2c1CCCCC2,66% (inactive)
12,CCOc1ccc(-c2cc(C3(S(=O)(=O)c4ccc(C)cc4)CC=CC3)on2)cc1,91% (inactive)
13,CCN(CC)CCN1C(=O)c2c(c(C)c3c(oc4cc(OC)ccc43)c2C)C1=O,115% (inactive)
14,C=C(C)[C@@H]1CC[C@]2(C(=O)NC(C)=O)CC[C@]3(C)[C@H](CC[C@@H]4[C@@]5(C)CCCNC(C)(C)[C@@H]5CC[C@]43C)[C@@H]12,68.6% (inactive)
15,O=C1OCC2=C1C(c1cccc(F)c1)c1cc3c(cc1N2CCO)CCC3 (stereo not given),32.8% (inactive)
16,CSc1nc(CC(C)C)c(C#N)c(=O)n1C,87.7% (inactive)
17,CCCC[N+]1(C)CCN=C1Cc1ccccc1 (stereo not given),109% (inactive)
18,CC1=C(C(=O)OCc2ccccc2)C(c2ccc3c(c2)OCO3)n2c(nc3ccccc32)N1 (stereo not given),41.7% (inactive)
19,O=C(OCC(O)C(=O)NC12CC3CC(CC(C3)C1)C2)c1cccc(Br)c1 (stereo not given),102% (inactive)
20,O=C(NC1CCCCCC1)c1ccc2c(=O)n3c(nc2c1)CCCCC3,108% (inactive)
